TDP1 cell CPT: growth inhibition of DT40 Tdp1-/-;hTDP1 cells with camptothecin (screen for TDP1 inhibitors); chicken DT40 Tdp1-/-;hTDP1 cells + 20 nM CPT, ATP luminescence, 48 h; Potency, µM (top dose mostly 46.2 µM), without a hit: at the highest dose activity change, negative = growth inhibition, actives largely listed as inhibitors; 12% of 420,000 active; AID 686979; note: potency is the fitted concentration of half-maximal effect; nearly all actives have a fitted effect of over 55% in size
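Chicken DT40 Tdp1-/- cells stably complemented with human TDP1 were seeded at 400 cells/well in medium containing 20 nM camptothecin, exposed to pin-transferred compounds, and grown at 37 °C for at least 48 hr. Viability was read as ATP luminescence.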
IL-1B inflam inh: blocks inflammasome-driven IL-1 beta release; THP-1 LPS/ATP IL-1B secretion, AlphaLISA, 16 h; stronger effect = lower value; 4.7% of 360,000 active; activity change, % at 57.5 µM; AID 743279; in the data active = activity change below about -50%; inconclusive = mostly about -30% to -49%
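THP-1 cells pretreated 1 hr with compounds (up to 57.5 uM final), then stimulated with LPS (250 ng/mL final) plus ATP (1.25 mM final); secreted IL-1B measured by AlphaLISA after 16 hr, decreased signal indicating inhibition.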
LDHA block: LDHA (human) enzyme inhibition; P00338; purified LDHA, NADH/diaphorase-resazurin fluorescence; stronger effect = lower value; activity change, % (values are at about 110 or 230 µM); 0.15% of 480,000 active; AID 1347041; in the data active = activity change below about -30%; inconclusive = mostly about -25% to -30%;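 note: plate controls were DMSO wells for no effect and wells without enzyme for full effect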
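Enzyme activity of human lactate dehydrogenase 5 (2 nM; 0.06 mM NADH, 0.2 mM pyruvate, 5 min, RT) is measured via a resazurin/diaphorase fluorescence readout of residual NADH.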
TDP1 cell noCPT: qHTS for Inhibitors of human tyrosyl-DNA phosphodiesterase 1 (TDP1): qHTS in cells in absence of CPT; DT40 Tdp1-/- hTDP1 cells, no CPT, ATP luminescence, 48 h; Potency, µM (series often up to 46.2 µM), without a hit: at the highest dose activity change, negative = growth inhibition, most hits filed as inhibitors; 15% of 420,000 active; AID 686978, 2013; note: potency is the fitted concentration of half-maximal effect; nearly all actives have a fitted effect of over 55% in size
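No-CPT arm: Tdp1-/-;hTDP1 DT40 cells (400/well) plus compounds, incubated ≥48 hr at 37 °C. Readout CellTiter-Glo luminescence.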
RORg inh: ROR gamma (mouse) transcription inhibition | P51450 | Drosophila S2 Gal4-RORgamma UAS-luciferase reporter, 20 h | Potency, µM (series often up to 53.6 µM), for the others: at the highest dose activity change, negative = inhibition, hits mostly inhibitors | 5.4% of 310,000 active | AID 2551; note: potency is the fitted concentration of half-maximal effect; nearly all actives have a fitted effect of over 60% in size
Target sequence (P51450 whole entry, looked up, the tested form may be a part): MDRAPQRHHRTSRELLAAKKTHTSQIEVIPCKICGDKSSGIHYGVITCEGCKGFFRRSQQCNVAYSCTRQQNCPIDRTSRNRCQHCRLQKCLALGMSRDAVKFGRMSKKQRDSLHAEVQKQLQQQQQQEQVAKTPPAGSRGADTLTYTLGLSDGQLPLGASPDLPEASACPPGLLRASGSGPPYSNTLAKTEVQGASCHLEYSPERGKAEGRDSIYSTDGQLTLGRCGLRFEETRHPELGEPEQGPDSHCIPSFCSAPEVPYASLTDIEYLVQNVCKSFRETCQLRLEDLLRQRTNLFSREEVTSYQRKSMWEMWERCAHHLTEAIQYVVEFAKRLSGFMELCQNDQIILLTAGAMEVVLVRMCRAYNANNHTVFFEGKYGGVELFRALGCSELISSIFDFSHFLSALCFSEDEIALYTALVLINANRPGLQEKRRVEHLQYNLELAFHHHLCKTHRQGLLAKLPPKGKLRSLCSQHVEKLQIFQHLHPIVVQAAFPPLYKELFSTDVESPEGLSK
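A Gal4/UAS one-hybrid system in insect cells: metallothionein-promoter Gal4–ROR gamma fusion plus Photinus luciferase reporter. Copper sulfate 700 uM final, 20 hr ambient incubation, luminescent detection after 10 min with reagent.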
VP16 counter: Gal4-VP16 reporter inhibition counter-screen | Drosophila S2 Gal4-VP16 UAS-luciferase, luminescence, 20 h | Potency, µM (series often up to 53.6 µM), for the others: top-dose activity, negative = inhibition, usual class: inhibitors | 3.5% of 310,000 active;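 note: Gal4-VP16 expression switched on by copper sulfate through the metallothionein promoter; potency is the fitted concentration of half-maximal effect; nearly all actives have a fitted effect of over 50% in size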
The depositor's hits bear a star; ? = inconclusive; . = no result given. The list is not random: actives were taken first. Their share in the collection is about 18%. Unless noted, calls come from the whole dose curve; as a rule, active = well fitted curve in the direction sought with a large enough effect; inconclusive = small, poorly fitted or top-dose-only effect, or another doubt; inactive = no such curve, though single readings can be large; an effect the other way counts as inactive or inconclusive. Unless noted, % is set by controls: 0 for no effect and ±100 for the full control effect.

SMILES	TDP1 cell CPT	IL-1B inflam inh	LDHA block	TDP1 cell noCPT	RORg inh	VP16 counter
Cn1c(CCN2CCOCC2)nc2cc(NS(=O)(=O)c3ccccc3)ccc21	-12%	-18	-6	?	6%	-3%
O=C(NN1C(=O)/C(=C/c2ccc(O)cc2)SC1=S)c1ccccc1O	-2%	-9	-15	?	-3%	16%
COc1ccccc1CNC(=O)c1cnc2sc(N3CCCCCC3)nn2c1=O	16µM*	.	-3	21µM*	.	.
O=C(CSc1nn(-c2ccccc2)c(=S)s1)Nn1cnnc1	0%	14	-7	-1%	-13%	-11%
COc1ccc(NC(=O)C(C)Sc2nnc3c4c(nc(-c5ccc(OC)cc5)n23)CC(C)(C)OC4)cc1 (configuration not stated)	21µM*	-1	-8	15µM*	?	-17%
Cc1cc(C(=O)CCC(=O)O)c(C)s1	.	.	8	.	.	.
ClCc1nnc(-c2cc3c(s2)CCCC3)o1	10µM*	-105*	2	16µM*	6.3µM*	?
CCc1ccc(OCC(=O)N/N=C(\C)c2ccc(-n3ccnc3)cc2)cc1	?	-21	-9	16µM*	?	-14%
Cc1ccc(C(=O)NCC(F)(F)F)cc1N	.	.	-2	.	.	.
COc1ccc(-c2cc3nc(C)c(CCC(=O)N4CCN(c5cccc(Cl)c5)CC4)c(C)n3n2)c(OC)c1	2.6µM*	.	-7	5.8µM*	.	.
CCCC[C@@H]1C[C@H]1C(NC(=O)c1ccccc1)c1ccc(C(F)(F)F)cc1 (some centres not stated)	.	.	.	.	16µM*	?
CCOC(=O)C1(CC2CC2)CCN(Cc2cnc(-c3ccc(OC)cc3)nc2)CC1	?	33	1	16µM*	41%	1%
Nc1ccc2nn(-c3cccc4ccccc34)nc2c1	12µM*	12	13	16µM*	0%	14%
Cc1ccc(C(=O)/C=C/c2ccc(-c3cc(Cl)ccc3Cl)o2)cc1	.	.	14	.	.	.
COc1ccc(Nc2nc(C)nc3sc4c(c23)CCC4)cc1O	15µM*	50	-4	13µM*	-26%	-11%
CS(=O)(=O)c1cccc(-c2nnc(NC(=O)c3ccc4c(c3)OCCO4)o2)c1	?	.	3	?	.	.
O=c1[nH]c2cc3c(cc2cc1C(c1nnnn1CC1CCCO1)N1CCCCCC1)OCO3 (configuration not stated)	.	.	.	.	?	-8%
CC(=O)N1CCc2cc(S(=O)(=O)NCc3ccc(C)cc3)ccc21	?	51	-6	7.3µM*	?	-9%
Cc1ccccc1Cn1ccc(NC(=O)c2cc3ncc(Br)cn3n2)n1	7%	3	0	3%	0%	3%
CCOc1ccc(CN2CCN(c3cccc(C)c3C)CC2)cc1OC	.	.	10	.	.	.
CCCn1nc(C(=O)NCC)c2ccccc2c1=O	.	.	-1	.	.	.
COc1ccc(C(=O)/C=C/c2ccc3c(c2)OCCO3)cc1	?	-93*	2	?	-17%	5%
O=C(NCc1ccncc1)C1c2ccccc2C(=O)N(Cc2ccccc2)C12CCCCC2 (configuration not stated)	.	.	0	.	.	.
COC(=O)c1ccc(CN(C)S(=O)(=O)c2ccc(C)cc2)o1	-21%	9	-14	-1%	35%	20%
COc1ccc(CCNC(=O)CCn2c(=O)c3cccn3c3ccc(F)cc32)c(OC)c1OC	13µM*	-15	-2	8.2µM*	-1%	0%
SMILES	TDP1 cell CPT	IL-1B inflam inh	LDHA block	TDP1 cell noCPT	RORg inh	VP16 counter
O=C(NCc1cccc(C(F)(F)F)c1)c1ccc2sc([C@H]3C[C@H](O)[C@@H](CO)O3)nc2c1	?	-1	-1	16µM*	.	.
Cc1cc(C)n(-c2ccc(C(=O)N3CCc4ccccc43)cc2)n1	?	?	-5	16µM*	23%	-24%
O=[N+]([O-])c1cc(C(F)(F)F)ccc1NCCc1c[nH]c2ccccc12	-26%	-96*	-4	?	25%	?
CCCn1c(N2CCN(Cc3ccc(Br)cc3)CC2)nc2c1c(=O)[nH]c(=O)n2C	.	.	4	.	.	.
N#Cc1cc(C(=O)c2cc(F)ccc2O)cn(-c2nccs2)c1=O	-18%	23	-1	?	33%	-14%
Cc1ccc(C2=NN(c3nc(C)cs3)C(c3ccccc3F)C2)cc1 (configuration not stated)	.	.	8	.	.	.
O=C(c1cc(=O)[nH]c2ccccc12)N1CCN(Cc2ccc3c(c2)OCO3)CC1	-8%	1	-1	-5%	.	.
CCCn1c(C(C)Nc2nc(-c3cc(Cl)c(N)c(Cl)c3)cs2)nc2cc(Cl)c(N3CCCCC3)cc21 (configuration not stated)	18µM*	7	1	?	14µM*	1%
Clc1ccccc1-c1cncnc1NCCN1CCOCC1	3.3µM*	.	.	3.7µM*	-28%	3%
CC(C)n1ncc2c(C(=O)NCCc3ccc(F)cc3)cc(C3CC3)nc21	?	?	0	23µM*	.	.
COc1ccc2c(c1)C(SCC(=O)NCCc1ccc(Cl)cc1)CC(C)(C)O2 (configuration not stated)	16µM*	-13	4	?	?	0%
COc1cccc(C(=O)N2c3ccccc3Sc3ccccc32)c1	12µM*	-11	-2	16µM*	14%	-5%
O=C(NCc1ccc(Cl)c(Cl)c1)c1cc(C2CCCCN2C(=O)OCCF)on1 (configuration not stated)	23µM*	-23	-4	23µM*	.	.
O=C(CN1CCN(C/C=C/c2ccccc2)CC1)NC(=O)NC1CCCCC1	2%	?	-8	-12%	3%	9%
CC(C)(C)NC(=O)CSc1nnc(-c2cccnc2)o1	.	.	0	.	.	.
Cc1cccc(CNc2nc(-c3ccc(C(=O)N(C)C)cc3)nc3ccccc23)c1	23µM*	.	.	2.9µM*	?	-1%
O=C(NCCNC(=O)c1ccccc1Nc1ccccc1)c1ccccc1Nc1ccccc1	.	.	4	.	.	.
CCCNC(=O)CSc1nc2ccsc2c(=O)n1C	.	.	4	.	.	.
COc1ccc(-c2c3c(=O)n(C)c(=O)n(C)c3cn2-c2ccccc2)cc1	26µM*	14	-2	13µM*	?	-2%
CCN(CC)CCNC(=O)c1ccc(NC(=O)c2ccc(S(=O)(=O)N3CCCCCC3)cc2)cc1	?	-8	-3	?	.	.
